Screens deposited in PubChem by National Center for Advancing Translational Sciences (NCATS).
Hits are enriched below; roughly 9% of the tested compounds scored in any of these assays.
HPGD block – blocks human HPGD enzyme activity; 150,000 tested, 4.3% active; Potency, µM, usual class: inhibitors; AID 894; P15428; purified HPGD, NADH fluorescence kinetic, PGE2 substrate; active = well fitted inhibition curve with a large enough effect, not every such curve was filed as active; inconclusive = small, poorly fitted or top-dose-only effect, or another doubt; inactive = no such curve, though single readings can be large or run the other way
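NADH formation kinetics: reaction with 30 uM PGE2 and 1 mM NAD+ (final), 20 nM enzyme, Tris-HCl pH 8 with Tween 20, after 15 min compound preincubation at room temperature. Fluorescence change, last versus first of five reads.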
Luc counter – counter-screen: inhibitors of Kinase-Glo firefly luciferase | Q27757 | Kinase-Glo luciferase, ATP luminescence, 8 min | Potency, µM (top dose mostly 38.3 µM), most hits filed as inhibitors | 200,000 tested, 0.28% active | AID 1379; also: nearly all actives have a fitted effect of over 60% in size
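Compounds were added to a substrate mix at pH 7.2 (50 mM imidazole, 10 uM ATP, within the enzyme's linear range), followed by Kinase-Glo detection reagent; luminescence was measured after 8 minutes at ambient temperature.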
Lamin A splicing – changes lamin A minigene splicing in HeLa cells. HeLa LMNA splicing GFP/RFP minigene ratio, 48 h. Potency, µM (series often up to 46.1 µM), usual class: inhibitors. 200,000 tested, 0.01% active. AID 1487; active = well fitted inhibition curve with a large enough effect in the signal ratio, with a control signal flat, not every such curve was filed as active; inconclusive = small, poorly fitted or top-dose-only effect, or effect the other way, or a change in a side signal; the % refers to the signal ratio
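S3 HeLa cells stably expressing lamin A-EGFP splicing minigene plus DsRed2, 600 cells/well, 48 h compound exposure at 37C. Laser-scanning cytometry; analysed as GFP (500-530 nm)/RFP (575-640 nm) total intensity ratio; 0.5% DMSO vehicle.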
HTT aggregate – inhibitors of mutant huntingtin aggregate formation in PC12 cells; Potency, µM (doses to about 46.1 µM), hits mostly inhibitors; 220,000 tested, 1.1% active; PC12 HttQ103-GFP aggregates, Acumen cytometry, 40 h; also: nearly all actives have a fitted effect of over 60% in size
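Inducible Q103 Huntingtin exon 1–GFP PC12 line, 1500 cells/well in phenol red free DMEM with 5% equine and 5% calf serum. Tebufenozide 100 nM induced expression; compounds titrated; aggregates quantified by cytometry.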
ALDH1A1 inh – ALDH1A1 (human) enzyme inhibition | P00352 | Purified ALDH1A1, NADH fluorescence, propionaldehyde substrate | Potency, µM (top dose mostly 75.3 µM), hits mostly inhibitors | 220,000 tested, 7.3% active | AID 1030; active = well fitted inhibition curve with a large enough effect, not every such curve was filed as active; inconclusive = small, poorly fitted or top-dose-only effect, or another doubt; inactive = no such curve, though single readings can be large or run the other way
Target sequence (P00352 whole entry, looked up): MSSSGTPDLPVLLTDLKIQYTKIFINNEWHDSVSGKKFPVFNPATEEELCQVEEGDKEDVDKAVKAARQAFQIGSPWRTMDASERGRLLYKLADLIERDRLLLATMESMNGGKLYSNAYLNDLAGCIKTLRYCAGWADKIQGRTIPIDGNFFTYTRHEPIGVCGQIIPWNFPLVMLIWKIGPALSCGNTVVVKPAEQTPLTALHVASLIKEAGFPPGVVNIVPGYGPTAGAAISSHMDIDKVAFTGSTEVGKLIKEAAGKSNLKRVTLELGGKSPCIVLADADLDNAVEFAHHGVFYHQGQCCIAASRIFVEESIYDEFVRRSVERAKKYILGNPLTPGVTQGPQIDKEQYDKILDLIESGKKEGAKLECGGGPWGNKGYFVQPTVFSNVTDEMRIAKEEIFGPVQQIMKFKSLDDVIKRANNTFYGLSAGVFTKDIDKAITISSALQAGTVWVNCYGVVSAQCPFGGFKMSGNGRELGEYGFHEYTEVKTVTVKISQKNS
HTT cytoprotect – Huntington cell model cytoprotection by ATP luminescence | AID 1471 | PC12 HTT-Q103 induced, cytoprotection, ATP luminescence, 40 h | Potency, µM (titrated, usually from 56.4 µM), actives largely listed as activators | 230,000 tested, 0.14% active; also: nearly all actives have a fitted effect of over 45% in size
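Compounds added alongside 100 nM tebufenozide, which induces toxic Q103 huntingtin exon 1-GFP in stable PC12 cells; surviving cells quantified by luminescent ATP measurement. Medium: phenol red-free DMEM, 5% equine and 5% calf serum.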
A number is an active result; 0 = inactive; ? = inconclusive; - = not tested or not shown; [ ] = dose if it differs, or a comment. Unless noted, calls follow the shape of the dose curve; as a rule, active = well fitted curve in the direction sought with a large enough effect; inconclusive = small, poorly fitted or top-dose-only effect, or another doubt; inactive = no such curve, though single readings can be large; an effect the other way counts as inactive or inconclusive.

SMILES	HPGD block	Luc counter	Lamin A splicing	HTT aggregate	ALDH1A1 inh	HTT cytoprotect
COc1ccc(N2C(=O)CC(n3cnc4ccccc43)C2=O)cc1 (configuration not stated)	0	0	0	0	0	?
Cc1ccc(Cl)cc1N1CCN(C(=O)c2noc3c2CCCC3)CC1	-	-	0	-	-	-
CC(C)Cn1c(-c2csc3c2CCCC3)n[nH]c1=S	28µM	0	0	0	35µM	0
COc1cccc(-n2nnc3c(=O)n(Cc4c(F)cccc4Cl)cnc32)c1	28µM	0	0	3.2µM	?	0[0.074 µM]
COc1ccc(C(C[N+](=O)[O-])c2c(-c3ccccc3)cc3ccccn23)c(OC)c1 (configuration not stated)	22.4µM	0	0	?	?	0
COCc1cc(C)nc(OCC(=O)N/N=C/c2ccc(-c3cc([N+](=O)[O-])ccc3C)o2)c1C#N	0	0	0	0	0	0[10 µM]
Cc1ccc(C2CC(=O)Oc3ccc(O)cc32)cc1 (configuration not stated)	?	0	-	-	32µM	0
Cc1ccc(CC(=S)N2CCOCC2)cc1	-	-	-	0	24µM	0
COc1ccc(NC(=O)[C@@H]2[C@@H]3C(=O)N(C4CCCCC4)C(=O)[C@@H]3C3c4ccccc4C=CN32)cc1 (some centres not stated)	0	0	0	0	0.5µM	0
COc1ccc(NC(=O)Cc2cccs2)c(OC)c1	0	0	0	0	0	0
Cc1ccc(C(=O)CN2/C(=C(\O)c3ccccc3)C(=O)c3ccccc3S2(=O)=O)c(C)c1	0	0	?	0	2.82µM	0
O=C(Cc1nc(-c2ccc([N+](=O)[O-])cc2)cs1)Nc1ccccc1	0	0	0	0	8.9µM	0
CC(Sc1ccccc1)C(=O)N(CCC#N)Cc1cccnc1 (configuration not stated)	-	0	0	0	0	0
COc1ccc(NC(=S)N/N=C/c2cccn2Cc2ccc(F)cc2)cc1	-	0	0	0	40µM	0
Cc1nc(SCC(=O)O)c2oc3ccccc3c2n1	17.8µM	0	0	0	0	0
O=C(c1ccco1)N(CCC(c1ccccc1)c1ccco1)Cc1ccc(F)cc1 (configuration not stated)	0	0	?	0	14.1µM	0
CCC(CC)c1nnc(NC(=O)c2ccc(N3CCCCC3)c([N+](=O)[O-])c2)s1	0	0	0	0	0.79µM	0[10 µM]
Nc1c(-c2ccccc2)cnn1-c1cccc(C(F)(F)F)c1	10µM	0	0	0	0	0[10 µM]
CCC1CCC2(CC1)NNC(=S)NN2	10µM	0	0	0	7.51µM	?
CC(C)N(C(=O)C[n+]1ccsc1N)c1ccccc1	-	-	-	0	0	0
CCOCCOC(=O)c1[nH]c2c(c1C)C(=O)CC(c1cccs1)C2 (configuration not stated)	-	0	0[9.22 µM]	0	0	0
Cc1nc2cc3nc(C)sc3cc2s1	12.6µM	0	0	0	1.78µM	0[0.074 µM]
CC/C(=N/NC(=O)c1ccccc1)c1ccc(OCCN2CCOCC2)cc1	0	0	0	0	10µM	-
CCOc1cc(/C=N/n2cnnc2)ccc1OS(=O)(=O)c1ccc(C)cc1	-	0	0	0[9.22 µM]	22µM	0[1.9 µM]
CN(C)CCC(=O)c1ccc(Cl)cc1	16µM	0	0	0	0.11µM	0
SMILES	HPGD block	Luc counter	Lamin A splicing	HTT aggregate	ALDH1A1 inh	HTT cytoprotect
COc1ccccc1NS(=O)(=O)c1cccc(C(=O)NN)c1	0	0	0	0	4µM	0
O=C(COc1ccc(Br)cc1Br)NC1CCCC1	-	0	-	0	0	0
O=C(c1ccccc1)C1C(=O)c2ccccc2C1=O	0	0	0	?	0	0
CCOC(=O)Nc1ccc2c(c1)N(C(=O)CCN(C)C)c1ccccc1S2	0	0	?	0	0	0
CC(C)(C)NC(=O)NCc1cccnc1	-	-	-	0[9.22 µM]	-	0[10 µM]
O=C(COC(=O)c1cnccn1)c1ccccc1	0	0	0	0[9.22 µM]	0	0
COc1ccc(OCCNC(=O)c2ccccc2OCC(=O)N2CCCCC2)cc1	0	0	?	0	3.55µM	0[10 µM]
O=C(N/N=C/c1cn(-c2ccccc2)nc1-c1cccs1)c1ccc(Cl)cc1	?	0	?	11.2µM	?	0[10 µM]
